# Measurements: PubChem BioAssay (NCATS)
# A number with no mark means an inactive call. For part of these data: Measured potencies and affinities stand elsewhere. The source made the active and inactive calls. No rule for the calls is given here.
# Tests used:
# [1] = Ebola virus entry assay, green fluorescence channel
# [2] = Ebola virus entry assay, blue channel fluorescence
# [3] = Ebola virus entry assay, ratio channel
# [4] = Ebola virus entry assay, reporter ratio channel; Channel type: primary
# For efficacy in this document: 0% is about no effect.
SMILES,efficacy [1],AC50 [2],AC50 [3],AC50 [4],outcome [3],outcome [2]
CCN(CC)CCOc1ccc(/C(=C(\Cl)c2ccccc2)c2ccccc2)cc1,-182%,1.58 µM (active),1.26 µM (active),1.26 µM (active),,
NCCNc1cccc2ccccc12,85.8%,39.8 µM (active),25.1 µM (active),25.1 µM (active),,
CSc1ccc2c(c1)C(N1CCN(C)CC1)Cc1ccccc1S2 (configuration not stated),-190%,3.55 µM (active),3.16 µM (active),3.16 µM (active),,
CN(C)CCOC(c1ccccc1)c1ccccc1,60.8%,20 µM (active),17.8 µM (active),17.8 µM (active),,
CCNC(=O)N1CCN(CCCC(c2ccc(F)cc2)c2ccc(F)cc2)CC1,111%,12.6 µM (active),11.2 µM (active),11.2 µM (active),,
CN(C)C(=S)SC(=S)N(C)C,-50.4%,5.62 µM (active),5.01 µM (active),5.01 µM (active),,
CCN(CCCCOC(=O)c1ccc(OC)c(OC)c1)C(C)Cc1ccc(OC)cc1 (configuration not stated),112%,20 µM (active),15.8 µM (active),15.8 µM (active),,
CCOC(=O)[C@H](CCc1ccccc1)N[C@H]1CCc2ccccc2N(CC(=O)O)C1=O,88%,3.98 µM (active),3.98 µM (active),3.98 µM (active),,
CN1CCC(=C2c3ccccc3Sc3ccccc32)CC1,61.5%,8.91 µM (active),5.01 µM (active),5.01 µM (active),,
C[C@@]12C(=O)OC(=O)[C@]1(C)C1CCC2O1,65.6%,5.62 µM (active),7.94 µM (active),7.94 µM (active),,
CO[C@@H]1[C@@H](OC)[C@H](C)[C@@](O)(CC(=O)O)O[C@H]1[C@H](C)[C@H]1O[C@@]2(CC[C@@](C)([C@H]3CC[C@@](C)([C@@H]4O[C@@H]([C@H]5O[C@](C)(O)[C@H](C)C[C@@H]5C)C[C@@H]4OC4C[C@H](OC)[C@@H](OC)[C@H](C)O4)O3)O2)C[C@H](O)[C@H]1C (some centres not stated),-69.9%,1.58 µM (active),1 µM (active),1 µM (active),,
C1CCC(C(CC2CCCCN2)C2CCCCC2)CC1 (configuration not stated),-230%,1.78 µM (active),0.891 µM (active),0.891 µM (active),,
COC(=O)[C@H]1[C@H]2C[C@@H]3c4[nH]c5cc(OC)ccc5c4CCN3C[C@H]2C[C@@H](OC(=O)COc2ccc(OC)cc2)[C@@H]1OC,21%,22.4 µM (active),25.1 µM (active),25.1 µM (active),,
CCN1CCCC(OC(=O)C(c2ccccc2)c2ccccc2)C1 (configuration not stated),26.3%,25.1 µM (active),20 µM (active),20 µM (active),,
CCCCN(CCCC)CCC(O)c1cc2c(Cl)cc(Cl)cc2c2cc(C(F)(F)F)ccc12 (configuration not stated),131%,7.94 µM (active),4.47 µM (active),4.47 µM (active),,
C/C(=C(/OCCOc1ccc(Cl)cc1)c1ccc(Cl)cc1Cl)n1ccnc1,81.6%,39.8 µM (active),,39.8 µM (active),inactive,
O=C1OC2(c3ccccc31)c1cc(I)c(O)c(I)c1Oc1c2cc(I)c(O)c1I,162%,,,39.8 µM (active),inactive,inactive
CC(C)COCC(CN(Cc1ccccc1)c1ccccc1)N1CCCC1 (configuration not stated),-190%,2.82 µM (active),2 µM (active),2 µM (active),,
